# Assay outcomes from PubChem BioAssay.
# Mito fusion yeast = inhibitors of mitochondrial division or activators of mitochondrial fusion | S. cerevisiae fusion-defective mutant growth rescue, CellTiterGlo 48 h | Potency, µM (series often up to 46.1 µM), most hits filed as activators | actives 0.23% (n = 320,000) | AID 485298; further: nearly all actives have a fitted effect of over 45% in size
#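 Compounds are tested for their ability to restore growth of mitochondrial fusion-defective yeast strains at non-permissive 37C in YPEG medium over 48 hours. Viability is quantified by luciferase luminescence.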
# ASM inhibitor = inhibitors of human secretory acid sphingomyelinase; P17405; Potency, µM (top dose mostly 57.5 µM), usual class: inhibitors; placental ASM, HMU-PC fluorogenic substrate, 60 min; actives 0.006% (n = 340,000); AID 504937
#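 Steps: dispense placental human ASM, pin compound, wait 10 min at room temperature, add HMU-PC0 substrate at 9 uM final, incubate 60 min at 37 °C, add stop solution raising pH to 10, read fluorescence.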
# mIDH1 inhibitor = human IDH1 R132H inhibition. actives 0.093% (n = 390,000). IDH1-R132H enzyme, NADPH consumption, diaphorase/resazurin fluorescence. Potency, µM (highest dose often 76.6 µM), actives largely listed as inhibitors. AID 602179; further: nearly all actives have a fitted effect of over 65% in size
#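 IDH1-R132H (0.5 ug/mL) preincubated 30 min with compound, then NADPH (0.016 mM) and alpha-KG (2 mM) added; 80 min at RT, pH 7.5. Remaining NADPH coupled via diaphorase/resazurin to fluorescence (540/590 nm); concentration-response curves normalized to no-enzyme control.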
# RGS4 inh = human RGS4 inhibition; P49798; Potency, µM (highest dose often 114 µM), actives largely listed as inhibitors; actives 0.039% (n = 390,000); Transcreener GDP fluorescence polarization, RGS4-accelerated GTP hydrolysis; AID 504845; further: nearly all actives have a fitted effect of over 75% in size
# Target sequence (P49798 whole entry, looked up): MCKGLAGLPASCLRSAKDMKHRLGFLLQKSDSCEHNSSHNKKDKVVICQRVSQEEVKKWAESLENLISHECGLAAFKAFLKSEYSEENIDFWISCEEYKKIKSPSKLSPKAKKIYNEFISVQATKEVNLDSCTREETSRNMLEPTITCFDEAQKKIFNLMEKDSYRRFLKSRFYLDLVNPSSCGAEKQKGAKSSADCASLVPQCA
#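 MLSMR compounds (23 nl, pin-transferred) preincubated 10 min at room temperature with a 500nM (2x) first reagent, then RGS4 at 900nM (2x) plus Transcreener GDP mix added; fluorescence polarization (620/688 nm) read before and after 90 min at 30 °C.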
# LDHA inh = inhibitors of human lactate dehydrogenase A | P00338 | AID 1347041 | activity change, % (values are at about 110 or 230 µM) | purified LDHA, NADH/diaphorase-resazurin fluorescence; stronger effect = lower value | actives 0.15% (n = 480,000); in the data active means activity change below about -30%; inconclusive means mostly about -25% to -30%
#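 Human LDH5 (2 nM) was incubated with 0.06 mM NADH and 0.2 mM pyruvate for 5 min at room temperature in Tris pH 7.4. Remaining NADH was coupled through diaphorase/resazurin, and resorufin fluorescence was read at 0 and 20 min.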
# ClpP mod = qHTS Assay for Activators of ClpP; purified B. subtilis ClpP, FRET peptide cleavage, 20 min; Potency, µM (highest dose often 57.5 µM); actives 1.9% (n = 340,000); active means well fitted falling curve with a large enough effect; inconclusive means small, poorly fitted or top-dose-only effect; inactive means no such curve, though single readings can be large or run the other way; further: the source files actives as falling curves though it sought activators and does not explain the sign; nearly all actives have a fitted effect of over 65% in size
# Target sequence (P80244 whole entry, looked up): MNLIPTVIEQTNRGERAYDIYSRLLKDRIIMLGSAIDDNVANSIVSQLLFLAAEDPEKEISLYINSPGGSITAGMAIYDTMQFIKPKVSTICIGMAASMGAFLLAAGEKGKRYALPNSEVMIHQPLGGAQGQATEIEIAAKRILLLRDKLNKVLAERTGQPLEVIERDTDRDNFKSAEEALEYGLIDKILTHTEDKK
#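 FRET quenching reversal measured ClpP activation: 10 microg/mL B. subtilis ClpP at pH 8 with the FRET-FV decapeptide, read at 430 nm after 320 nm excitation. The 20-min minus 0-min signal was scaled between DMSO/no-enzyme wells and ADEP (5.8 microM final).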
# A number is an active result; - = inactive; ? = inconclusive; . = no result given; ! = repeats disagree; [ ] = dose if it differs, or a comment. Many of the other results were omitted from the sample, so hits are more common in it than they were. Unless noted, the call rests on the fitted dose curve; in most records, active means well fitted curve in the direction sought with a large enough effect; inconclusive means small, poorly fitted or top-dose-only effect, or another doubt; inactive means no such curve, though single readings can be large; an effect the other way counts as inactive or inconclusive.
SMILES,Mito fusion yeast,ASM inhibitor,mIDH1 inhibitor,RGS4 inh,LDHA inh,ClpP mod
O=C(CNC(=O)Cc1ccccc1)NCC(=O)OCC(=O)c1cccc2ccccc12,-,-,-,-,-41.1!,-
c1ccc(-c2nc3c(ccc4ccccc43)[nH]2)nc1,-,-,-,-,-,28µM
Cc1nc2c(C(=O)NCCC(C)C)c[nH]n2c(=O)c1Cl,-,-,-,-,-,32µM
CC(C)COC(=O)Cc1c(O)c2ccccc2[nH]c1=O,-,-,-,-,-,28µM
O=C(Cc1c[nH]c2ccccc12)OCc1ccc(-c2ccccc2)cc1,.,.,.,.,-,.
O=S(=O)(Nc1nc2ccccc2nc1Nc1cccc(S(=O)(=O)N2CCCCC2)c1)c1ccccc1,-,-,-,-,-,25µM
COc1ccccc1NC(=O)CSC1=NC(=O)C(NC(C)=O)C(=O)N1 (stereo not given),-,-,-,-,-,28µM
CCN(CC)C(=S)SC(C)c1nc(N)nc(N(C)C)n1 (stereo not given),.,.,.,.,-,.
CC1=C(C(=O)N(C(C)C)C(C)C)CC(CC(=O)NC2CCCCC2)C(=O)N1Cc1ccccc1 (stereo not given),.,.,-,.,-34,-
C/C(=N/Nc1ccc(S(N)(=O)=O)cc1[N+](=O)[O-])c1cc(Cl)ccc1Cl,.,.,.,.,-,.
Cc1cc([N+](=O)[O-])cc2c1-c1ncccc1C2=Nc1ccccc1,-,-,-,-,-,-
COc1cc(NC(=O)C(C)Sc2ncnc3nc[nH]c23)cc(OC)c1OC (stereo not given),.,.,.,.,-,.
O=C(COc1ccc2c(c1)CCC2)Nc1ccc(Cl)c([N+](=O)[O-])c1,.,.,.,.,-,.
Cc1ccccc1OCc1nnc(SCC(=O)O)n1Cc1ccccc1,-,-,-,-,-,.
CCc1ccc2[nH]c(=O)c(CN(CCCN3CCOCC3)C(=O)Nc3ccccc3)cc2c1,-,-,-,-,-,-
CCOc1cc(CNC2CCCC2)ccc1OCc1ccccc1Cl,-,-,-,-,-,-
Cc1scc(C(=O)N/N=C/c2ccc(Cl)s2)c1C,12.6µM,-,-,-,-,-
COc1ccc(NC(=O)C(c2ccccc2)N(C)C(=O)/C=C\c2ccc3c(c2)OCO3)cc1 (stereo not given),.,.,-,-,-,-
CC1=C(C#N)C(c2cccnc2)C2=C(CC(c3ccc(Cl)cc3)CC2=O)N1 (stereo not given),-,-,-,-,-,28µM
COc1ccccc1NC(=S)NCc1cccs1,-,-,-,-,-,13µM
COc1ccc(OCc2ccc(-c3nc(C#N)c(N4CCN(C)CC4)o3)o2)cc1,.,.,-,-,-,28.2µM
Cc1ccccc1C(=O)Nc1c(C(=O)Nc2cccc(F)c2)oc2ccccc12,.,.,-,-,-,?
N#Cc1c(N)nc2c(c1-c1ccc3c(c1)OCO3)CCc1ccccc1-2,?,-,-,-,-,?
COc1ccc(-c2nc(C#N)c(NCc3ccc(C)cc3)o2)cc1OC,-,?,-,-,-,32µM
Cc1cc(-c2ccccc2)nc(Oc2cccc(C(F)(F)F)c2)c1S(C)(=O)=O,-,-,-,-,-,35µM
SMILES,Mito fusion yeast,ASM inhibitor,mIDH1 inhibitor,RGS4 inh,LDHA inh,ClpP mod
N#C/C(=C/c1ccccc1C=O)c1nc2ccccc2s1,.,.,.,.,-,.
COc1cc(NC(=O)c2cccc(OCC3CCCO3)c2)c(OC)cc1NC(=O)c1ccccc1 (stereo not given),.,.,.,.,-,.
Cc1ccc(C)c(N2CCN(C(=O)C3CCN(S(=O)(=O)c4cn(C)c(C)n4)CC3)CC2)c1,.,.,.,.,-,.
Cc1ccc(NC(=O)N(Cc2cccs2)Cc2cc3cc4c(cc3[nH]c2=O)OCO4)cc1,-,.,.,.,.,.
COc1cc(OC)c(-c2nc(-c3ccc(Br)cc3)no2)cc1OC,.,.,.,.,-,.
Cc1cccn2c(=O)c3cc(C(=O)NCCCN4CCCC4=O)n(C)c3nc12,-,-,-,-,-,16µM
CCOC(=O)c1ccccc1Nc1nc2ccc(C)cc2n2nnnc12,.,.,-,-,-,-
CC(C)(C)c1ccc(OCC(=O)N/N=C/c2ccc(N3CCOCC3)cc2)cc1,-,-,-,-,-,35µM
Cn1c(=O)c2c(ncn2CC(=O)Nc2ccccc2C(=O)NC2CC2)n(C)c1=O,.,.,.,.,-,.
CCc1ccc(S(=O)(=O)c2nnn3c2nc(N2CCC4(CC2)OCCO4)c2sccc23)cc1,.,.,.,.,-,.
Cc1sc(NC(=O)CS(=O)(=O)c2ccccc2)c(C(N)=O)c1C,-,-,-,-,-,28µM
C=CCn1c(COc2cccc3cccnc23)nnc1SCC(=O)O,-,-,-,-,-,28µM
CC(C)(C)NC(=O)NC(=O)CSC1=Nc2ccccc2CS1,.,.,.,.,-,.
COc1ccc(S(=O)(=O)N2CCCCC2)cc1C(=O)N1CCCCCC1,.,-,-,-,-,14µM
Cc1ccc(-c2nc(CC(=O)NCCc3ccccc3F)cs2)o1,.,.,.,.,-33.2,.
Cc1nc(CNC(=O)c2ccccc2C)cs1,.,.,.,.,-,.
CCN(CC)S(=O)(=O)N1CCCC(c2nncn2C)C1 (stereo not given),.,.,.,.,-,.
COc1ccc(-c2nn(-c3ccccc3)cc2C(=O)O)cc1OC,-,-,-,-,-,25µM
Cc1ccc(C(=O)NC(C)C2CC3CCC2C3)s1 (stereo not given),.,.,.,.,-,.
O=C(Nc1ccc(Oc2ccc3ccccc3c2)cc1)c1ccco1,-,-,-,-[11.4 µM],-,16µM
Cc1ccc2nc(-c3cccnc3)cc(C(=O)NCCc3ccccc3)c2c1,.,.,.,.,-,.
CCOC(=O)c1nn(-c2ccc(OCC)cc2)c2nc(CC(C)C)c(C#N)c(=O)n12,-,-,-,-,-,22µM
Cc1c(SCCO)c(=O)[nH]c2cc3c(cc12)OCO3,-,-,-,-,-,25µM
COC(=O)CN1CCN(c2nc3c(c(=O)[nH]c(=O)n3C)n2Cc2cccc3ccccc23)CC1,.,.,.,.,-,.
CCCCOc1cccc(C(=O)Nc2cccc(-c3nc4ncccc4o3)c2C)c1,.,.,-,-,-,-
SMILES,Mito fusion yeast,ASM inhibitor,mIDH1 inhibitor,RGS4 inh,LDHA inh,ClpP mod
CCOC(=O)c1[nH]c2ccccc2c1NC(=O)NC(C)C,-,-,-,-,-,.
CCCC(=O)NCCc1c2n(c3ccc(OC)cc13)CCCc1ccccc1-2,18.4µM,.,.,-,.,.
N#Cc1nc(-c2ccc(OCc3ccc(Cl)cc3)cc2)oc1N1CCC(C(N)=O)CC1,-,-,-,-,-,5.01µM!
CC(C)N(C)S(=O)(=O)N(C)CC1COc2ccccc2O1 (stereo not given),.,.,.,.,-32,.
O=C(NCCCN1CCCC1=O)C1CCC1,.,.,.,.,-,.
C=CCOc1ccc(CNCC2CC2)cc1,.,.,.,.,-,.
C=CCOc1ccccc1C(=O)Nc1cccc(C#N)c1,.,.,.,.,-,.
